According to PubChem BioAssay (NCI):
This is part of a sample that, as a whole, favours compounds with a hit. Of some 83,000 tested, about 20% had one in any assay.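 Single-dose data. Exposure time 48 hours. Values below 10 considered active.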 Active and inactive are the calls of the source.

Tested on: HOP-92 NSCLC
Assay: NCI-60 one-dose screen, 48 h (100 = growth as untreated, 0 = no growth, -100 = all killed)
Conditions: 10 µM unless noted

Compound	growth
CN(C[C@H]1Cc2c(cccc2N2CCN(c3ncccn3)CC2)CN1)[C@H]1CCCc2cccnc21	27.4% (inactive)
COc1ccc(-c2cnoc2-c2ccc(OC)cc2O)cc1	52.1% (inactive)
COc1ccc(/C=N\NC(=O)CN2CCN(c3cc4c(cc3F)c(=O)c(C(=O)N/N=C/c3ccc(OC)c(OC)c3)cn4C3CC3)CC2)cc1OC	-2.77% (active)
C1=Cc2ccccc2N(c2nnc(-c3ccccc3)o2)c2ccccc21	84.7% (inactive)
COc1ccc(-c2nc3sc(-c4cc(OC)c(OC)c(OC)c4)nn3c2/C=C2/C(=O)Nc3ccc(F)cc32)cc1	-58.8% (active)
O=C(Oc1ccccc1[N+](=O)[O-])C1CCCN1C(=O)OCc1ccccc1 (centres undefined)	86.3% (inactive)
CC(C)(C)OC(=O)NC(CSCc1ccccc1)C(=O)ON1C(=O)CCC1=O (centres undefined)	92.4% (inactive)
O=S(=O)(NCCCNc1nccc(-n2ccc3cccnc32)n1)c1ccc(Br)cc1	109% (inactive)
COc1ccc(/C=C2\Oc3cc(OCCCN4CCCC4)ccc3C2=O)cc1	82.2% (inactive)
Cc1csc(NC(c2ccc(Br)cc2)c2c(C)nc3ccccn23)n1 (centres undefined)	42.9% (inactive)
Cn1c(=O)cc(NC(=O)CN2CCN(c3cc4c(cc3F)c(=O)c(C(=O)O)cn4C3CC3)CC2)[nH]c1=O	99.8% (inactive)
CC(C)(C)n1cc(-c2ccnc(NCCNS(=O)(=O)c3ccc(F)cc3)c2)c(-c2cccc(O)c2)n1	58.3% (inactive)
CC(C)(C)n1cc(-c2ccnc(NCCNS(=O)(=O)c3ccc(Cl)cc3)c2)c(-c2cccc(O)c2)n1	72% (inactive)
O=C1Nc2ccc3c(c2/C1=C\c1cc2c(cc1Br)OCO2)OCO3	-5.47% (active)
Cc1ccc(N2CCN(C(C)C(N)=O)CC2)cc1 (centres undefined)	123% (inactive)
COc1cc(NC(N)=NCCC(C)(C)Oc2ccc(C(F)(F)F)cc2)ncc1C#N	-10.6% (active)
CCc1ccc(-c2ccc(=O)n(-c3ccc(S(N)(=O)=O)cc3)n2)cc1	65.7% (inactive)
CC[N+](CC)=c1cc2oc3cc(N(C)C)ccc3nc-2cc1C	63.9% (inactive)
COc1cccc(-c2nc3sccn3c2-c2ccnc(NCCCNS(=O)(=O)c3ccc(F)cc3)c2)c1	58.8% (inactive)
N[C@H]1CN(C(=O)c2cc3cc(Br)c(F)c(F)c3[nH]2)C[C@@H]1O	79.2% (inactive)

Compound	growth
O=C(N/N=C/C=C\c1ccccc1)C(=O)N/N=C/C=C/c1ccccc1	115% (inactive)
O=C(O)COc1ccc(-c2cssc2=S)cc1	111% (inactive)
CCOC(=O)c1c(NS(=O)(=O)c2ccc(C)cc2)sc2c1CCC1(C2)OCCO1	77.1% (inactive)
Cc1nc2ncccc2nc1Nc1ccc(S(=O)(=O)Nc2ccccn2)cc1	54.3% (inactive)
Fc1ccc(Nc2ncnc3ccc(-c4cnc5[nH]ccc5c4)cc23)cc1Cl	-5.43% (active)
COc1ccc(C2C(C#N)=C(N)Oc3c2ccc2ccccc32)cc1 (centres undefined)	48.4% (inactive)
COc1ccc(C(=O)N2NC(=O)/C(=C/c3cn(-c4ccccc4)nc3-c3ccccc3)N=C2c2ccccc2)cc1	100% (inactive)
C=C1C(=O)O[C@H]2[C@H]1CC/C(Cn1cc(CNC(=O)Cc3cn(C(=O)c4ccc(Cl)cc4)c4ccc(OC)cc34)nn1)=C\CC[C@@]1(C)O[C@@H]21	-65.8% (active)
CCCCC(CC)OC(=O)C(Br)CC (centres undefined)	95.8% (inactive)
O=C1/C(=C/c2ccccc2)Oc2ccc(O)c(I)c21	86% (inactive)
COC(=O)c1cc2cc(-c3ccc(OC)cc3)cnc2[nH]1	0.19% (active)
c1coc(CNc2ccnc(Nc3ccc(OCCN4CCCCC4)cc3)n2)c1	69.5% (inactive)
COc1ccc2[nH]c(C(=O)OCc3ccc4c(Cl)cc(Cl)c(O)c4n3)cc2c1	-78.6% (active)
CCOC(=O)C1CCNC(=O)C1=O (centres undefined)	102% (inactive)
O=C(O)C1CCCCN1c1nc(Cl)nc(Cl)n1 (centres undefined)	106% (inactive)
C=C1CCC2C(C)(CO)C(O)CCC2(C)C1CC(NCc1ccccc1)C1=CCOC1=O (centres undefined)	99.8% (inactive)
CCCCCCCCCCCC(=O)NCCC[N+](C)(C)CC(=O)[O-]	79.1% (inactive)
CN(CCCCCl)P(=O)(OCc1ccc([N+](=O)[O-])o1)C(F)(F)C[C@H](NC(=O)CNC(=O)c1ccc(N=[N+]=[N-])cc1)C(=O)NCCc1ccc(O)cc1 (some centres undefined)	108% (inactive)
NC(N)=Nc1nc2ccccc2o1	-9.02% (active)
